According to the supplement of paper PMC6555819:

How the values were obtained:
Assay in all cases: PBM binding z-score (relative to random genomic background probes); higher = stronger binding; sequences stand for … in GC…GCGATTGACAGCGTAGAATGAAGG
[1] = system: RARb homodimer (NR concentration 270 nM)
Summary of the method: (§1)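 On custom Agilent 4×180K arrays, double-stranded probes with 34-nt variable regions carried direct-repeat seeds, single-nucleotide variants, half-site ablations or random human genomic background. Ligand-free nuclear receptor dimers were applied for 1 h, and binding was read with antibodies against each partner (one per run). Binding z-scores come from regression-normalized fluorescence, with the random background probes as reference.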

[2] = system: RARg homodimer (NR concentration 270 nM)
Summary of the method: as §1

[3] = system: RXRa DBDmut IVT, anti-RXR (DBD mutation: RXRa K156A/R161A, NR concentration 90 nM)
Summary of the method: as §1

[4] = system: RXRa homodimer (NR concentration 180 nM)
Summary of the method: as §1

[5] = system: THRa:RXRa (NR concentration 90 nM, RXRa partner concentration 90 nM)
Summary of the method: as §1

[6] = system: THRa homodimer (NR concentration 90 nM)
Summary of the method: as §1

[7] = system: VDR:RXRa (NR concentration 270 nM, RXRa partner concentration 90 nM)
Summary of the method: as §1

[8] = system: VDR homodimer (NR concentration 270 nM)
Summary of the method: as §1

[9] = system: RARg:RXRa (NR concentration 270 nM, RXRa partner concentration 90 nM)
Summary of the method: as §1

Sequence	PBM binding z-score [1]	PBM binding z-score [2]	PBM binding z-score [3]	PBM binding z-score [4]	PBM binding z-score [5]	PBM binding z-score [6]	PBM binding z-score [7]	PBM binding z-score [8]	PBM binding z-score [9]
ATCGAAACGTCGACGAGGTGAGTATACACCGTTT	-0.247	0.527	-0.148	0.362	1.1	0.23	-0.119	-0.146	
CCTAGTTGGTCAGGAGGTCACAAACCGGATATGA	3.97	4.1	0.534	4.38	3.31	2.01	3.4	2.44	
GCTAGTGGGTCAGTAAAAGGTCACACACCGGTCG	5.72	6.65	0.518	6.21	4.09	1.66	4.9	2.18	
GCTCGGAGGACAAGGTCAGGGCTTTGTCCGTAGA	3.31	4.39	0.229	3.18	3.22	1.75		0.358	
CAAACTAGGTCAAGAGGTCAAACTCCGCTTCCCG	5.81	7.93	3.21	8.2	4.49	2.71	6.49	5.63	
TCTGCTGGGTCAACGATGGTCAGCTAATCTGCTA	2.96	4.31	0.782	2.58	2.65	-0.44	1.62	-0.395	
ATCGAAAAGTCGAAGGTGAGTATACCCACCCGAA	-0.251	0.586	-0.665		0.0744	-0.357		-0.0912	0.436
CCAACTAGGTCATTGACAGGACAGTGAATAGTAA	2.83	4.34	2.47	2.61	2.88	1.31	2.29	1.64	
ATCTCTAGGTAACAAGGTCAGTGAAAGAGAGGAC	3.49	3.28	0.451	2.26	3.07	2.37	2.12	1.78	
CCTACTGGGCCAAGGTCATTGAGCAGTCAAAGCA	3.03	3.23	1.23	3.66	3.23	2.18	3.07	2.65	
TCTCGGAGGACACGAAACGTCAGAGCTCGACATC	0.176	1.27	0.694	0.0278	1.1	0.276		-0.34	
AGCGAAAGGTCGAAGGTGAGTATACCCACCCGAA	2.44	4.05	0.876	5.09	2.04	-0.329		0.312	
TCTCGGAGGACACGAAAGGTCAGTGCTCGACATC	4.96	5.21	1.23	3.34	3.49	1.51	2.92	1.24	
CCTACTGGGCCATGAAAGGTCATTGATTCAGTGA	4.4	3.85	0.456		3.58	0.811		2.39	4.23
TAGCCTAGGTCATTTGGCCAGTATAGTACGCATC	2.59	4.08	1.99	2.73	2.65	0.679	2.52	1.27	
CCTAGTTGGTCAAGGTCACACATGCTATAGGTAC	4.33	4.71	2.2	4.11	3.96	4.12	4.33	3.99	
TGGCCTAGGTCATGCGGGCCAGTATAGTGTCGGC	2.85	4.45	-0.03	3.03	2.68	0.284	2.64	0.128	
CGAACTAGGTCAACGACAGTGAATCTCCGCACGC	2.87	4.2	1.61	2.45	2.54	1.08		0.435	
TTACCAAGGTGAAAGGTCATTGATGCACGCCTTG	4.75	5.06	1.85		4.42	1.64		3.32	6.91
CCGACTGGGGCAACGGTTACCATACTCAGTACGA	0.463	0.749	-0.399	0.0122	-0.149	-0.243	-0.409	-0.248	
ATCGAAATGTCGTGAGGTGAGTATACAGAAAGGC	0.113	0.683	-0.3	0.0827	1.74	1.16	-0.0568	-0.224	
ATAAGTAGGTTAGGGTCATTCAGAAAGTAGGGAA	3.7	3.3	2.39	5.12	4.31	3.58		4.32	
CCTTACGGGTCACTGACAGGTCATAGCATTTGGA	4.59	5.71	1.79	6.67	3.98	0.878	5.38	2.15	
CGAACTAGGTCAAAGGACAGGGAAAGGCGACGTA	3.14	4.68	1.07	2.78	2.49	0.631	1.27	0.464	
CGAACTAGGTCATCGAGGACAGTGAATACATTGA	3.3	5.19	2.23	3.01	4.11	2.51	6.12	2.73	
CAAACTAGGTCAAAGGTCAAACTCGAGCCAACCA	5.32	8.15	3.04	10.5	4.85	2.14	6.96	4.14	
CCGACTGGGGCAAAGGTCACCATACTCAGTACGA	4.81	6.32	0.548		3.62	1.04		1.55	7
ACTAGCAGGCCAAGGGTGACTCAAGATTAGTCCG	0.337	0.646	-0.454		0.239	-0.521		-0.791	0.341
